The source of these data is PubChem BioAssay (NCATS).

Results filed as inconclusive are left out. Entries that show only a call come without a potency. Active and inactive are the calls of the source. The call rests on the fitted dose curve; in most records, active means well fitted cell-killing curve with a large enough effect; inconclusive means small, poorly fitted or top-dose-only effect, or effect the other way; inactive means flat fitted curve, though single readings scatter.

For one assay, the system named is C33A. Nature of the assay: Primary qHTS to identify gynecologic anti-cancer compounds using libraries of approved drugs and bioactive compounds (AID 1345084). Further: nearly all actives have a fitted effect of over 55% in size. Conditions: Gynecologic cancer cell panel viability, ATPlite luminescence, 48 h; series mostly up to 57.5 µM. The procedure, abridged: (§1)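 In this quantitative HTS, cell killing is estimated from loss of ATP-dependent luciferase light. Cells see five compound concentrations over a 48 h exposure.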
On the technique in general: In qHTS, concentration-response curves come from the screen itself.
For `CNCc1ccc(C)c(NC(=O)c2ccc(Nc3nc(-c4ccccc4)c4ccccc4n3)cc2)c1`, the Potency entry is “inactive”. Same read-out and setting: the same measure for `CC1CCC(n2c3cnccc3c3cnc(Nc4ccc5c(n4)CCN(C(=O)CO)C5)nc32)CC1` (stereo not given): “inactive”.

For the compound `COc1cc2ncnc(Nc3ccc(Oc4ccccc4)cc3)c2cc1OC`, the Potency entry is “inactive”.

Another assay deals with CAOV3. Described as above. Conditions: Gynecologic cancer cell panel viability, ATPlite luminescence, 48 h; series mostly up to 57.5 µM. The procedure, abridged:
as §1
In the case of `C=C1C(=O)O[C@@H]2CC(C)=C([C@@H](C)CCCO)[C@@H](OC(=O)C(C)C)[C@H]12`, the Potency entry was “inactive”.

In the case of `Oc1ccc(Nc2nc(-c3ccc(Cl)cc3)cs2)cc1`, the Potency result was “inactive”. Regarding `Cc1cc2nc(NCCCO)n(CC(=O)c3cc(C(C)(C)C)c(O)c(C(C)(C)C)c3)c2cc1C`, the Potency entry was “inactive”. For `CC1(C)CC23[C@@H]4CC(=O)[C@@H]2COC(=O)[C@@H]3CC[C@H]41`, the Potency result was “inactive”. On to `CC[C@H](CO)Nc1nc(Nc2cccc(-c3ccccn3)c2)c2ncn(C(C)C)c2n1`, for which the Potency result is “inactive”. With `Cc1ccccc1C(=O)Nc1ccc(C(=O)N2CCC[C@@H](O)c3cc(Cl)ccc32)c(C)c1`, the Potency result was “inactive”. On to `CCCCn1c(-c2ccccc2)nc(-c2ccccc2)c1CN(Cc1ccc2c(c1)OCO2)Cc1ccc2c(c1)OCO2`, for which the Potency result was “inactive”. `CCOC(=O)c1cccc(CNc2ccc(N(C)C(=O)Nc3ccccc3)cc2)c1`: the Potency result was “inactive”. Turning to `CC1CCN(C(c2ccc(F)cc2)c2ccc(C(C)C(=O)O)cc2-c2ccc(C(F)(F)F)cc2)CC1` (stereo not given), the Potency entry was “inactive”. Take `O=C(NC(NC(=S)Nc1ccc(F)c([N+](=O)[O-])c1)C(Cl)(Cl)Cl)C(c1ccccc1)c1ccccc1` (stereo not given): the Potency result was “inactive”. For `COc1ccc(CNC(=O)Nc2ncc([N+](=O)[O-])s2)cc1`, the Potency entry is “inactive”. In the case of `OCC(CO)(CO)NCC(O)Cn1c2ccc(Cl)cc2c2cc(Cl)ccc21` (stereo not given), the Potency entry is “inactive”.
